Source: PubChem BioAssay (The Scripps Research Institute Molecular Screening Center)
Most compounds without a hit are left out; they make up all but 4.1% or so of the library.
hcDAF-12 act = activators of H. contortus DAF-12 nuclear receptor; HEK293 hcDAF-12 lit1-tk-luc reporter, luminescence; 0% DMSO, 100% Δ7-dafachronic acid; activation, % at 6.8 µM; 1.4% of 370,000 active;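 active means activation above the mean of all tested compounds plus 3 SD, cut at about 5.5% in these data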
DAX1 inh-1 = inhibitors of DAX1 repression of SF-1 activated StAR promoter | HEK293T StAR-luciferase reporter, SF-1/DAX-1 repression relief | inhibition, % at 6.8 µM | 1.1% of 370,000 active;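 active means inhibition above the mean over all tested compounds plus 3 SD, cut at about 3.6% in these data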;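 further: higher inhibition means more luminescence from relief of DAX-1 repression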
DAX1 inh-2 = inhibitors of human orphan nuclear receptor DAX1 (NR0B1); 0.99% of 340,000 active; HEK293 Gal4-DAX1 luciferase reporter, luminescence; inhibition, % at 6.75 µM; P51843; AID 504766;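 active means inhibition above the mean over all tested compounds plus 3 SD, cut at about 4.2% in these data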;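 further: inhibition shows as a rise in luminescence from relieved DAX1 repression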
Target sequence (P51843 207-470 limits assumed): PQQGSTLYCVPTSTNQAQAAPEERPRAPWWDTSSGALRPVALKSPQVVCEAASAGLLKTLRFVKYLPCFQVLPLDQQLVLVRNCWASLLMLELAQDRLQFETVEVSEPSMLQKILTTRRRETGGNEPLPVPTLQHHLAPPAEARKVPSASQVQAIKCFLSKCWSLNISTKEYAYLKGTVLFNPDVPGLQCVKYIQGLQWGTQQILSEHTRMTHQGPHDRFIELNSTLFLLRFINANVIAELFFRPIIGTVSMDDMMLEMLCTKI
ssDAF12 agonist = activates DAF-12 receptor from parasite S. stercoralis; activation, % at 6.8 µM; 1% of 370,000 active; AID 652126; HEK293 ssDAF-12/GRIP1 lit1-tk-luc reporter, luminescence; % of 3 µM dafachronic acid response;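 active means activation above the mean over all tested compounds plus 3 SD, cut at about 0.9% in these data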
hgDAF12 agonist = activates the H. glycines DAF-12 receptor ligand-binding domain; HEK293 GAL4-hgDAF12 UAS-luciferase reporter, agonist luminescence; normalized to butyrate control; 1.8% of 370,000 active; activation, % at 6.8 µM;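 active means activation above a cutoff set at the mean of all screened compounds plus 3 SD, cut at about 10% in these data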
Large screens that a line does not name were inactive.

CCOc1ccc(NC(=S)NCCCc2ccccc2)cc1	none
O=C(NCc1ccco1)c1ccc2c(=O)n(-c3ccccc3)c(=S)[nH]c2c1	DAX1 inh-2 4.9
Nc1c(Cl)ncnc1N/N=C/c1cccnc1	DAX1 inh-2 5.0
CCOCCCNC(=O)c1ccc2c(c1)N=C(CC)c1cc(Br)ccc1S2	DAX1 inh-1 4.2
Cc1ccc(N2CC(O)(c3cccs3)[N+]3=C2CCCC3)cc1 (configuration not stated)	none
COc1ccccc1/C=C/C(=O)NCCC1=CCCCC1	hgDAF12 agonist 12
Cc1ccc(C(=O)N=c2sccn2C)cc1S(=O)(=O)N1CCOCC1	DAX1 inh-1 3.7
Cc1ccc(NC(=O)NCc2c(C)nn(C)c2C)cc1Cl	DAX1 inh-1 4.3, hgDAF12 agonist 13
CCSc1nnc(N2C(=O)CC(c3ccsc3)C3=C2CC(C)(C)CC3=O)s1 (configuration not stated)	DAX1 inh-2 5.3
CCCCn1c(N)c(N(CC)C(=O)C(c2ccccc2)c2ccccc2)c(=O)[nH]c1=O	DAX1 inh-2 4.9
CC(=O)Nc1cc2c(cc1Cl)-c1ccc(F)cc1C2O (configuration not stated)	ssDAF12 agonist 1.5
COc1ccc2c(CC(=O)Nc3nc(C)cs3)coc2c1	none
CCOC(=O)N1CCN(C(=O)C[C@H]2C[C@@]3(C(=O)OC)C(=C[C@H](COCc4ccccc4)O[C@@H]3C)N(CCC3=CCCCC3)C2=O)CC1	none (no result: DAX1 inh-2)
Cc1ccc(S(=O)(=O)N2CCC(C(=O)NCc3ccccc3CN3CCCC3)CC2)cc1	none
O=[N+]([O-])c1cc2c(c(CSc3ncccn3)c1)OCOC2	DAX1 inh-2 6.9
CCc1ccc2oc(-c3ccc(OC)cc3)cc(=Nc3c(C)n(C)n(-c4ccccc4)c3=O)c2c1	hcDAF-12 act 9.1, DAX1 inh-1 6.5, hgDAF12 agonist 17
O=C(NC1CC1)c1ccc(F)cc1Cl	ssDAF12 agonist 1.0
CC(=O)OCC(=O)C1(O)CCC2C3CCC4=CC(=O)CCC4(C)C3C(O)CC21C (configuration not stated)	DAX1 inh-1 3.7
O=C(CN1C(=O)NC2(CCCCC2)C1=O)NCc1ccc2c(c1)OCO2	DAX1 inh-2 7.2
O=C(c1ccccc1)c1c[nH]c2ccccc12	none
CCCCn1c(N)c(N(CC(C)C)C(=O)CCCn2c(=O)oc3ccccc32)c(=O)[nH]c1=O	DAX1 inh-2 4.3
COc1cc(NC(=O)C/C(C)=N/NC(=O)c2cccc(O)c2)c(OC)cc1Cl	hcDAF-12 act 6.1, hgDAF12 agonist 12
CCCc1cc(C(=O)Nc2cc(OC)c(Cl)cc2OC)no1	hcDAF-12 act 6.5
O=C(O)c1ccccc1N/N=C\c1ccnc2ccccc12	hcDAF-12 act 6.4, hgDAF12 agonist 12
CCCC(=O)OC12CCCN(C1)/C(=C/c1cccc(OC)c1)C2 (configuration not stated)	none (no result: DAX1 inh-2)
Clc1cc(Cl)c(OCc2nc(-c3ccccn3)no2)cc1Cl	none
C=CCn1c(O)c(N=Nc2ccccc2O)c2ccccc21	none
Nc1c(C(=O)CSc2nc3ccccc3o2)c(=O)[nH]c(=O)n1C1CC1	DAX1 inh-1 4.4
Cc1occc1C(=O)NN=C1C2CC3CC(C2)CC1C3	DAX1 inh-1 4.0
O=C(C[n+]1cccc2ccccc21)c1ccc(Br)cc1	ssDAF12 agonist 2.2
Cc1ccc(C)c(NC(=O)CSc2nccn2Cc2ccco2)c1	none
NC(=O)C1CCCN(C(=S)Nc2ccccc2)C1 (configuration not stated)	none
C/C(=N\NC(=O)c1ccccc1O)c1ccc(Br)s1	hgDAF12 agonist 11
COC(=O)[C@]12C[C@H](CC(=O)N3CCSCC3)C(=O)N(Cc3ccco3)C1=C[C@H](C(C)(C)C)O[C@@H]2C	none (no result: DAX1 inh-2)
COC(=O)[C@]12C[C@H](CC(=O)NCc3cccc4ccccc34)C(=O)N(Cc3ccccc3)C1=C[C@H](C1CCCC1)O[C@@H]2C	none (no result: DAX1 inh-2)
O=C(CSc1nnc(-c2cccs2)o1)Nc1cccc2ccccc12	none (no result: DAX1 inh-2)
COC(=O)[C@]12C[C@H](CC(=O)N3CCN(C(=O)C4CC4)CC3)C(=O)N(CCC3=CCCCC3)C1=C[C@H](COCc1ccccc1)O[C@@H]2C	none (no result: DAX1 inh-2)
CC1(C)C2CC=C(/C=N/NC(=S)Nc3cccnc3)C1C2 (configuration not stated)	ssDAF12 agonist 1.0
CCOc1ccccc1NC(=O)Nc1ccc2c(c1)CCC2	DAX1 inh-1 3.6
Cc1cc(C(=O)CSc2nc(N)cc(N)n2)c(C)n1C1CC1	none
CCOc1ncccc1C(=O)OCC(=O)Nc1c(C)cc(C)cc1C	none
O=C1C(=Cc2ccccn2)CCc2ccccc21	none
COCCNC(=O)CSc1ccccc1C(=O)NCC1CCCCC1	DAX1 inh-2 6.6
Cc1ccc(-n2c(SCc3cccc(F)c3)nc3ccccc3c2=O)cc1	none (no result: DAX1 inh-2)
O=C(COC(=O)c1cc[n+]([O-])cc1)Nc1ccc(Br)cc1	none
CN(C)/C=C/C(=O)c1ccc(Cl)cc1	none
Cc1ccc(C(=O)C2CCN(CC(=O)N3CC(C)CC(C)C3)CC2)cc1 (configuration not stated)	none (no result: DAX1 inh-2)
Cc1ccccc1C(=O)Nc1nnc(SCC(=O)NCc2ccco2)s1	hcDAF-12 act 5.9, DAX1 inh-1 8.0, hgDAF12 agonist 12
Cn1c(COc2ccccc2)nnc1SCC(=O)Nc1ccccc1-c1ccccc1	none (no result: DAX1 inh-2)
Cc1n[nH]c(C)c1S(=O)(=O)N1CCCC(C(=O)N2CCc3ccccc32)C1 (configuration not stated)	ssDAF12 agonist 1.9
Cc1sc(NC(=S)NC(=O)c2ccccc2)c(C#N)c1C	none
Cc1ccc2nc3c(cc2c1)c(NC(=O)c1ccco1)nn3CC(C)C	DAX1 inh-2 12
COc1cccc(C2c3[nH]c4ccccc4c3C[C@H]3C(=O)N(c4ccccc4C(=O)N4CCC[C@H]4C(=O)O)C(=O)N23)c1 (some centres not stated)	none
Cc1ccccc1NC(=O)COC(=O)c1ccccc1SCC(=O)N1CCCC1	DAX1 inh-2 4.3
COc1ccc(NC(=O)CSCC(=O)NCc2ccco2)cc1	DAX1 inh-1 4.3
CC(C)c1ccc(NC(=O)N(CCc2nc3ccccc3[nH]2)C2CCCC2)cc1	ssDAF12 agonist 0.9
COc1ccc(/C=N/NC(=O)c2ccccc2OC)cc1COc1ccccc1[N+](=O)[O-]	ssDAF12 agonist 1.4
Cc1cccc(NC(=O)CN2CCN(C(=O)c3ccc(-c4nc5ccccc5s4)o3)CC2)c1C	DAX1 inh-1 4.0
CC(C)(C)S(=O)N1C[C@@H]2CC(=O)C(c3ccccc3)=C2[C@H]1CCO (some centres not stated)	none (no result: DAX1 inh-2)
CC(=O)OCCC(CC(C)C)NC(=O)[C@H](CC(C)C)NC(=O)OCc1ccccc1 (some centres not stated)	none (no result: DAX1 inh-1, DAX1 inh-2)
Cc1cccc(C(=O)N=c2sccn2C)c1[N+](=O)[O-]	DAX1 inh-1 4.5, hgDAF12 agonist 11
COc1ccccc1OCCSc1nc2ccccc2n1CC(O)CO (configuration not stated)	DAX1 inh-2 4.7
O=c1cc(-c2cccs2)oc2ccc(Cl)cc12	DAX1 inh-2 5.3
